# Several values for one entry are separate records, joined by “and”; a condition that tells them apart may be missing. Identical values can stand only once. Results filed as inconclusive are left out. A call without a number means that no potency is given here. Activity calls are given as the source filed them. Unless noted, calls follow the shape of the dose curve; as a rule, active = well fitted curve in the direction sought with a large enough effect; inconclusive = small, poorly fitted or top-dose-only effect, or another doubt; inactive = no such curve, though single readings can be large; an effect the other way counts as inactive or inconclusive.
# Legend:
# [1] = target: Thyroid hormone receptor beta (Homo sapiens) (UniProt P10828); experiment: qHTS assay for small molecule agonists of thyroid hormone receptor beta signaling (AID 588545; calls by dose curve)
# Sequence of Thyroid hormone receptor beta (Homo sapiens) (P10828 whole entry, looked up): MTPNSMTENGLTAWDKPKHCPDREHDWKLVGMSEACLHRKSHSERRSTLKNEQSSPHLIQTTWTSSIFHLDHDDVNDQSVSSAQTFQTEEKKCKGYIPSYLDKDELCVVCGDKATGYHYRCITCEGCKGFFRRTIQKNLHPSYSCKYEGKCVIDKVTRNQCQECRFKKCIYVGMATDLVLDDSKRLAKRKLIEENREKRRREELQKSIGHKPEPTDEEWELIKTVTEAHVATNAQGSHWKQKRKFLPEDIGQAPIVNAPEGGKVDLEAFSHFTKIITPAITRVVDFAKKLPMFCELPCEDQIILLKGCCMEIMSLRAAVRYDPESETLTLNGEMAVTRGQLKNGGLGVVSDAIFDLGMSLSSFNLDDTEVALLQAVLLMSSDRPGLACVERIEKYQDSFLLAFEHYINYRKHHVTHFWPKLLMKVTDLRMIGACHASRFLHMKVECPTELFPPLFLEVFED
# In short: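 Cells (2500/well) were seeded, incubated 4 hrs at 37 C, dosed with a compound series, incubated 18 hrs, loaded with CCF4 dye for 2 hrs at RT, then read for fluorescence. Data were scaled between DMSO (0%) and 10 nM T3 (100%).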
# [2] = qHTS assay for small molecule antagonists of retinoid X receptor alpha signaling (AID 588546; active = well fitted inhibition curve with a large enough effect in the signal ratio, with a control signal flat, not every such curve was filed as active; the % refers to the signal ratio;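 also: cells stimulated with 9-cis-retinoic acid as agonist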); settings: HEK293T RXRa-UAS-bla, beta-lactamase ratio, antagonist mode; measured here: W530 green channel, cytotoxicity proxy
# In short: (§1)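 Beta-lactamase reporter inhibition, read as CCF4 fluorescence ratio (ex 405, em 460/530 nm) after 2 h at RT. HEK293T UAS-bla cells, 2500/well, were stimulated with 9-cis-RA at 500 or 100 nM final alongside test compound for 18 h at 37 C.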
# [3] = target: Retinoic acid receptor RXR-alpha (Homo sapiens) (UniProt P19793); experiment: as above; settings: HEK293T RXRa-UAS-bla, beta-lactamase ratio, antagonist mode
# Sequence of Retinoic acid receptor RXR-alpha (Homo sapiens) (P19793 whole entry, looked up): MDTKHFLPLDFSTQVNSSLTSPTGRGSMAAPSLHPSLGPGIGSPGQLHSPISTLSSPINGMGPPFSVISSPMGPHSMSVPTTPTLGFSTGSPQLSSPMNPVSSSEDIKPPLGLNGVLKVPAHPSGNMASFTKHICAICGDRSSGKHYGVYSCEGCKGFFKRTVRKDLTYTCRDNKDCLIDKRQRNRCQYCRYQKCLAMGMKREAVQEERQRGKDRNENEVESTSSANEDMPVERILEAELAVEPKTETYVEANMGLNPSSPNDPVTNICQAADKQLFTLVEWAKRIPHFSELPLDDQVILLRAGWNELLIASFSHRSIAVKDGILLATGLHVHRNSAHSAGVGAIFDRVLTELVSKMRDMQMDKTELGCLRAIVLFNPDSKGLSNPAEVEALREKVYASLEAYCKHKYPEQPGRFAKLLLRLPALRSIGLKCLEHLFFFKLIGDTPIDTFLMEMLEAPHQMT
# In short: as §1
# [4] = qHTS assay for small molecule activators of the p53 signaling pathway (AID 651743; active = well fitted activation curve with a large enough effect in the signal ratio, not every such curve was filed as active; the % refers to the signal ratio; also: potency is read from the fitted curve at half-maximal effect); settings: HCT-116 p53RE-bla, beta-lactamase FRET ratio, 16 h; activation: stronger effect = higher value
# In short: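 After 16 hours compound treatment at 37 C, HCT-116 cells stably expressing p53RE-driven beta-lactamase were loaded with LiveBLAzer B/G FRET substrate for 2 hours at room temperature. Fluorescence intensity served as the p53 activation read-out.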
# [5] = qHTS assay for small molecule activators of the nuclear factor-kappa B (NF-kB) signaling pathway (AID 651749; active = well fitted activation curve with a large enough effect in the signal ratio; the % refers to the signal ratio); settings: NF-kB-bla ME-180 cells, beta-lactamase FRET ratio, 16 h; activation: stronger effect = higher value
# In short: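 Activation measured after 16 hr compound treatment at 37C, 5% CO2, of 2,000 ME-180 cells/well stably expressing an NF-kB response element–driven beta-lactamase reporter, via FRET-disruption fluorescence.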
# [6] = qHTS assay for environmental chemicals that activate the Aryl hydrocarbon Receptor (AhR) signaling pathway (AID 651777); settings: 1A2-DRE human hepatoma cells, luciferase, 24 h; activation: stronger effect = higher value; also: nearly all actives have a fitted effect of over 15% in size; also: potency is read from the fitted curve at half-maximal effect
# In short: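 Human hepatoma 1A2-DRE cells stably carrying a DRE/CYP1A2 promoter–luciferase reporter, 1,200 cells/well, exposed to compound 24 hr at 37 C. Luciferase read by One-Glo luminescence after 30 min at room temperature; increased signal marks AhR activation.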
# [7] = target: Peroxisome proliferator-activated receptor alpha (Homo sapiens) (UniProt Q07869); experiment: qHTS assay for small molecule agonists of the peroxisome proliferator-activated receptor alpha (PPARalpha) signaling pathway (AID 651778); settings: PathHunter PPARalpha complementation, chemiluminescence, 6 h; stronger effect = higher value
# Sequence of Peroxisome proliferator-activated receptor alpha (Homo sapiens) (Q07869 whole entry, looked up): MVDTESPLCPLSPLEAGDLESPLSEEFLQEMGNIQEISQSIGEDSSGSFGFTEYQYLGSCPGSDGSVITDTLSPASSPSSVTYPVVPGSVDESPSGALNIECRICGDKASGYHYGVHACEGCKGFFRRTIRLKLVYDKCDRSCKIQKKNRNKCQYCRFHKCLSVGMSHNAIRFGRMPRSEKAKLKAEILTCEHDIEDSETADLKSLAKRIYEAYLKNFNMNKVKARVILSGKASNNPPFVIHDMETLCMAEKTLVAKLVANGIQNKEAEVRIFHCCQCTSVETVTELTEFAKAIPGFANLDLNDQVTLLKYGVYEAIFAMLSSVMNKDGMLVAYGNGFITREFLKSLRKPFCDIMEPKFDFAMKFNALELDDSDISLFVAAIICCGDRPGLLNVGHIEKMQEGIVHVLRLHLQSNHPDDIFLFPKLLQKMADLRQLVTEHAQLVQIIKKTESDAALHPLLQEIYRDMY
# In short: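 Chemiluminescence from complemented enzyme reported PPARalpha activation in cells after 6 hr of compound treatment at 37 C. The detection reagent was incubated for 60 min at room temperature, and compounds were scored as agonists.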
# [8] = qHTS assay for small molecule agonists of the antioxidant response element (ARE) signaling pathway measured by Nrf2-dependant transcriptional activity - cell viability counter screen (AID 720653; active = well fitted curve in the direction sought with a large enough effect in the repeat runs; an effect the other way counts as inactive or inconclusive); settings: ARE-bla HepG2 viability, CellTiter-Glo ATP luminescence, 16 h; max response: stronger effect = lower value
# In short: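 Cytotoxicity counter screen: intracellular ATP quantified by CellTiter-Glo luminescence in the same ARE-bla HepG2 plates, after 16 h compound exposure and a 2 h beta-lactamase substrate step.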
# [9] = qHTS assay for cell viability of HEK293 cells (AID 743288); settings: ATP luminescence (CellTiter-Glo), 18 h; max response: stronger effect = lower value; also: nearly all actives have a fitted effect of over 50% in size
# In short: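 Steps: plate 2,000 parental HEK293 cells per well; incubate ≥5 h, 37 C; add compounds in DMSO; incubate 18 h, 37 C; add CellTiter-Glo; wait 30 min at room temperature; read luminescence.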
# [10] = qHTS assay for cell viability of the p53RE-bla HCT-116 cell line (AID 743292); also: nearly all actives have a fitted effect of over 55% in size
# In short: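 CellSensor p53RE-bla HCT-116 cells (4,000/well) pre-incubated 5 h at 37 C, then exposed to compounds in DMSO for 16 h at 37 C. Viability read as ATP content by CellTiter-Glo luminescence after 30 min at room temperature.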
# [11] = target: Nuclear receptor subfamily 1 group I member 2 (Rattus norvegicus) (UniProt Q9R1A7); experiment: qHTS assay for small molecule activators of the rat pregnane X receptor (rPXR) signaling pathway (AID 651751; call rule not given here); settings: rPXR reporter cells, luciferase (One-Glo), 24 h
# Sequence of Nuclear receptor subfamily 1 group I member 2 (Rattus norvegicus) (Q9R1A7 whole entry, looked up): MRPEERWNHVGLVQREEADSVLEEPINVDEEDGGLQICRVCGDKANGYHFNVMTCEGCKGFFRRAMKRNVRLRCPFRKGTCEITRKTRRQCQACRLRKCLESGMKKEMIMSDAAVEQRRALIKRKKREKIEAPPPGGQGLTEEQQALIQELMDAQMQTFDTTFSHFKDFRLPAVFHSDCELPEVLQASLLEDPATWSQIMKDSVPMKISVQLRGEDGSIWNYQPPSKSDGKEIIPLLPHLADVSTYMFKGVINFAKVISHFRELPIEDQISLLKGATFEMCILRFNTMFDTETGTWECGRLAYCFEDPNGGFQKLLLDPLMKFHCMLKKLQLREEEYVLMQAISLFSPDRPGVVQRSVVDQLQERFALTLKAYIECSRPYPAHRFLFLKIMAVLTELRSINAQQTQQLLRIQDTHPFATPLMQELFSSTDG
# [12] = target: ATP-dependent 6-phosphofructokinase (Trypanosoma brucei brucei) (UniProt O15648); experiment: qHTS Assay to Find Inhibitors of T. brucei phosphofructokinase: hit validation (AID 492961);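 also: luminescence reports ADP formed as PFK phosphorylates fructose-6-phosphate with ATP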
# Sequence of ATP-dependent 6-phosphofructokinase (Trypanosoma brucei brucei) (O15648 whole entry, looked up): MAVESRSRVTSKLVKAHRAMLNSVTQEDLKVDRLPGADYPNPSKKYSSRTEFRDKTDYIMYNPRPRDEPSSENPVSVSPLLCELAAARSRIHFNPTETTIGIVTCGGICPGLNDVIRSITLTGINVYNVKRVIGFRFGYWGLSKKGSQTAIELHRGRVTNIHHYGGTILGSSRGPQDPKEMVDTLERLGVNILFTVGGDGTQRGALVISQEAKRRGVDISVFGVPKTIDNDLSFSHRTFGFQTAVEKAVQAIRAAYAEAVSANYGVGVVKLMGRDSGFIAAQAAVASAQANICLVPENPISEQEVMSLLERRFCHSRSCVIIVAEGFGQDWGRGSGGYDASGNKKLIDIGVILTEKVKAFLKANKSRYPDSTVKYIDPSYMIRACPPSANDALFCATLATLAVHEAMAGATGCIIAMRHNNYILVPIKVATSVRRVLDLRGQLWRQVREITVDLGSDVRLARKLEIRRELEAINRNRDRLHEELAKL
# In short: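 Measures ADP output of PFK (1.25 nM) at 0.1 mM ATP, 0.5 mM F6P, pH 8.0 TEA buffer with 5 mM MgCl2. No-enzyme wells define full inhibition; uninhibited enzyme wells define zero.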
# [13] = tested on: AS120; experiment: qHTS profiling for inhibitors of Plasmodium falciparum proliferation (AID 504749); also: nearly all actives have a fitted effect of over 60% in size; settings: P. falciparum in erythrocytes, SYBR Green DNA, 72 h; series mostly up to 28.7 µM
# In short: (§2)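 SYBR Green fluorescence of parasite DNA, read after lysis and overnight dark incubation, measured growth over 72 h in erythrocyte culture at 0.3% parasitemia and 2.5% hematocrit. Data normalised to DMSO and 0.29 uM artemisinin, with plate-drift correction.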
# [14] = tested on: ATS189; experiment: as above; settings: P. falciparum in erythrocytes, SYBR Green DNA, 72 h; series mostly up to 28.7 µM
# In short: as §2
# [15] = tested on: CP191; experiment: as above; settings: P. falciparum in erythrocytes, SYBR Green DNA, 72 h; series mostly up to 28.7 µM
# In short: as §2
# [16] = tested on: CP192; experiment: as above; settings: P. falciparum in erythrocytes, SYBR Green DNA, 72 h; series mostly up to 28.7 µM
# In short: as §2
# [17] = tested on: CP203; experiment: as above; settings: P. falciparum in erythrocytes, SYBR Green DNA, 72 h; series mostly up to 28.7 µM
# In short: as §2
# [18] = tested on: CP291; experiment: as above; settings: P. falciparum in erythrocytes, SYBR Green DNA, 72 h; series mostly up to 28.7 µM
# In short: as §2
# [19] = tested on: DFO2036; experiment: as above; settings: P. falciparum in erythrocytes, SYBR Green DNA, 72 h; series mostly up to 28.7 µM
# In short: as §2
# [20] = tested on: TAB113; experiment: as above; settings: P. falciparum in erythrocytes, SYBR Green DNA, 72 h; series mostly up to 28.7 µM
# In short: as §2
smiles,measurement,setting,value
Oc1c(Cl)c(Cl)c(Cl)c(Cl)c1Cl,Potency,[1],inactive
same,max response,[2],-15.3% and -8.92%
same,max response,[3],12.8% (inactive) and -17.7% (inactive)
same,Potency,[4],22.4 µM (active) and 39.8 µM (active)
same,activation,[5],-1.59% (inactive)
same,Potency,[6],44.7 µM (active) and 39.8 µM (active)
same,max response,[7],18.2% (inactive) and 10.1% (inactive)
same,max response,[8],-14.8% (inactive) and -25.3% (inactive)
same,max response,[9],-15.6% (inactive) and -10.7% (inactive)
same,outcome,[10],inactive
same,max response,[11],-11.9% (inactive) and -10.8% (inactive)
CO[C@H]1[C@@H](O)CC(OC2[C@@H](O)CC(OC3[C@@H](O)C[C@H](OC4CC[C@@]5(C)C(CCC6C5CC(O)[C@]5(C)[C@H](C7=CC(=O)OC7)CCC65O)C4)O[C@@H]3C)O[C@@H]2C)O[C@@H]1C (stereo not given in full),Potency,[12],inactive
same,Potency,[13],inactive
same,Potency,[14],inactive
same,Potency,[15],inactive
same,Potency,[16],inactive
same,Potency,[17],inactive
same,Potency,[18],inactive
same,Potency,[19],inactive
same,Potency,[20],inactive
CC(C)OC(=O)Nc1ccccc1,Potency,[1],inactive
same,max response,[2],-6.41%
same,max response,[3],-6.43% (inactive)
same,activation,[4],-1.81% (inactive)
same,activation,[5],0.27% (inactive)
same,activation,[6],12.4% (inactive)
same,max response,[7],-0.246% (inactive)
same,max response,[8],-3.27% (inactive)
same,max response,[9],-1.53% (inactive)
same,outcome,[10],inactive
same,max response,[11],10.9% (inactive)
CCN(CC)CCO[C@H]1CC[C@@]2(C)C(=CC[C@@H]3[C@H]2CC[C@]2(C)C(=O)CC[C@H]32)C1,Potency,[12],inactive
same,Potency,[13],inactive
same,Potency,[14],inactive
same,Potency,[15],inactive
same,Potency,[16],inactive
same,Potency,[17],inactive
same,Potency,[18],inactive
same,Potency,[19],inactive
same,Potency,[20],inactive

# Source: PubChem BioAssay (NCATS)
